Measured values as given in the supplement of paper PMC3484114.
± gives the standard deviation.

What follows are compounds tested on OVCAR-3-derived ovarian cancer stem-like cells (spheroids) (assay: cell growth relative to untreated control; higher = more growth (less inhibition)). Conditions: 2.29 µM; 96 h.
Outline: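 Stem-like cells derived from OVCAR-3 spheroids were dissociated with trypsin and seeded at 50,000 cells/mL in stem cell medium in ultra-low attachment 96-well plates, then preincubated for 24 h. Each compound was added at 2.29 uM to 4 replicate wells and left for 96 h at 37°C, 5% CO2. Viability came from TOX8 resazurin fluorescence (ex 560/em 590 nm) read after 4 h. Percent growth was expressed relative to untreated wells, after blank subtraction and removal of outliers by the Grubbs test.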

| Compound | cell growth [%] |
| --- | --- |
| CC(C)C1(Cl)CCC2C3(C)CCCC(C)(C(=O)O)C3CC(Cl)C2(Cl)C1Cl (centres undefined) | 94.6 ± 30 |
| CC[C@]1(O)C[C@H]2CN(CCc3c([nH]c4ccccc34)[C@@](C(=O)OC)(c3cc4c(cc3OC)N(C=O)[C@H]3[C@@](O)(C(=O)OC)[C@H](OC(C)=O)[C@]5(CC)C=CCN6CC[C@]43[C@@H]65)C2)C1 | 27 ± 6 |
| Nc1ccc(OCCCc2c(-c3ccccc3)nc(N)[nH]c2=O)cc1 | 82.7 ± 20 |
| Cc1cc(NCCCCCCCNc2cc(C)nc3cc(N)ccc23)c2ccc(N)cc2n1 | 96.4 ± 25 |
| COc1cc(O)c(Cc2ccccc2O)c(O)c1C(=O)CCc1ccccc1 | 86.8 ± 30 |
| COC(=O)C1=CC(=O)C(C(=O)Nc2ccc(OC)cc2)C(c2ccccc2)O1 (centres undefined) | 96.3 ± 45 |
| Cc1c(Cl)cccc1NC(=O)CC1Sc2ccccc2NC1=O (centres undefined) | 116 ± 8.3 |
| Cc1c(C(=O)C/C(=N\O)C(=O)Nc2cc(Cl)c(Cl)cc2Cl)[n+](=O)c2ccccc2n1[O-] | 68.5 ± 17 |
| NC(N)=N/N=C(\c1ccc(Cl)cc1)C1CC1 | 200 ± 43 |
| Cn1ncc2cc3c(Nc4ccc(Cl)cc4)cccc3nc21 | 8 ± 4.9 |
| N#CC(C#N)=Cc1ccc(Oc2ccccc2)cc1 | 86.2 ± 51 |
| COc1ccc2cc1Oc1ccc(cc1)CC1c3cc(c(OC)cc3CCN1C)Oc1c(OC)c(OC)cc3c1C(C2)N(C)CC3 (centres undefined) | 88.5 ± 18 |
| Cc1cc(Cl)ccc1N1C(=O)C(=O)C(c2nc3ccccc3o2)C(=O)C1=O | 134 ± 53 |
| CC(CN1CC(=O)NC(=O)C1)N1CC(=O)NC(=O)C1 (centres undefined) | 221 ± 43 |
| COc1cc2cc(c1Cl)N(C)C(=O)C[C@H](OC(=O)[C@H](C)N(C)C(C)=O)[C@]1(C)O[C@H]1[C@H](C)[C@@H]1C[C@@](O)(NC(=O)O1)[C@H](OC)/C=C/C=C(\C)C2 | 22.5 ± 4.8 |
| CN1CCN(CN2C(=O)C3C4C=CC(C3C2=O)C2C3C(=O)N(CN5CCN(C)CC5)C(=O)C3C42)CC1 (centres undefined) | 91.4 ± 32 |
| O=C(NC(=O)c1c(Cl)nc2sccn12)Nc1ccc(Cl)cc1 | 136 ± 25 |
| O=C1C=C(Nc2cccnc2)c2ccccc2C1=O | 59.3 ± 11 |
| Cc1cccc(C)c1NC(=O)C(=O)C(c1ccccc1Cl)S(=O)(=O)Cc1ccccc1Cl (centres undefined) | 85.2 ± 16 |
| COc1ccc2c(O)c3[n+](cc2c1OC)CCc1cc2c(cc1-3)OCO2 | 103 ± 14 |

| Compound | cell growth [%] |
| --- | --- |
| CCOC(=O)Cc1cc(=O)oc2cc(O)ccc12 | 80.4 ± 11 |
| N[C@H](C(=O)O)[C@@H]1CC(Cl)=NO1 | 85.3 ± 21 |
| [N-]=[N+]=NC1=NNC2(C(=O)N1)c1ccccc1-c1ccccc12 | 99.3 ± 38 |
| COC(=O)c1ccc(NCc2cc(O)ccc2O)cc1 | 108 ± 12 |
| CCC1CN2CCc3cc(OC)c(OC)cc3C2CC1CC1c2cc(OC)c(OC)cc2CCN1C(=O)C(Cc1c[nH]c2ccccc12)NC(=O)OC(C)(C)C (centres undefined) | 94 ± 23 |
| Cc1ccc(C)c(NC(=O)C(=O)C(C(=O)c2ccc3ccccc3c2)C2OC(=O)c3ccccc32)c1 (centres undefined) | 121 ± 78 |
| CCN(CC)CCCC(C)NC(=O)c1ccc2c(c1)C(=O)c1ccccc1C2=O (centres undefined) | 35.6 ± 15 |
| O=C(C[n+]1ccc2ccccc2c1)c1ccc2ccc3ccccc3c2c1 | 95.1 ± 31 |
| CC1=C/C(=N\OCC(=O)O)CC(c2ccc(C(C)C)cc2)C1 (centres undefined) | 12.4 ± 5 |
| O=c1c(O)c(-c2ccc(O)c(O)c2)oc2cc(O)ccc12 | 94.3 ± 22 |
| CCCCCCCCCCCCC(O)C(=O)O (centres undefined) | 115 ± 19 |
| COC(=O)Nc1nc2ccc(Br)cc2[nH]1 | 107 ± 23 |
| COc1ccc2nc(NC(=O)C(=O)CC(=O)c3ccc(Cl)cc3)sc2c1 | 109 ± 40 |
| CC1(C)N=C(N)N=C(N)N1c1ccc(CCCCc2ccc(Cl)cc2Cl)cc1 | 51.5 ± 9.2 |
| CO[C@@H]1C[C@](C)(O)Cc2cc3c(c(O)c21)C(=O)c1c(O)cc2c(c1C3=O)O[C@@H]1O[C@@]2(C)[C@H](O)[C@@H](N(C)C)[C@@H]1O | 37.7 ± 42 |
| COC(C(=O)C(O)C(C)O)C1Cc2cc3cc(OC4CC(OC5CC(O)C(O)C(C)O5)C(O)C(C)O4)c(C)c(O)c3c(O)c2C(=O)C1OC1CC(OC2CC(OC3CC(O)C(OC)C(C)O3)C(O)C(C)O2)C(O)C(C)O1 (centres undefined) | 54.3 ± 53 |
| C=C(C#N)C(=O)OCC(CC)CC.C=C(C#N)C(=O)OCC(CC)CC.CS(C)=O.CS(C)=O.Nc1c(N=Nc2ccc(-c3ccc(N=Nc4cc(S(=O)(=O)[O-])c5ccccc5c4N)cc3)cc2)cc(S(=O)(=O)[O-])c2ccccc12.[Pt+2] | 107 ± 14 |
| CON(C)C(=O)C1CCCO1 (centres undefined) | 79.4 ± 11 |
| O=C(CC(O)(C(F)(F)F)C(F)(F)Cl)CC(O)(C(F)(F)F)C(F)(F)Cl (centres undefined) | 66.8 ± 21 |
